PREPL inhibitor: inhibitors of human prolyl oligopeptidase-like enzyme PREPL; hit rate 0.68% among 320,000; Q4J6C6; recombinant PREPL, fluorescence polarization activity-based probe; inhibition, % at 5.96 µM; in the data active means inhibition above about 43%
MEKK2mut PB1 HTS: signal of MEK5 binding to mutant human MEKK2 PB1 domain; bead flow cytometry, Alexa488-MEK5 binding to MEKK2 mutant; percent response, % at 10 µM; hit rate 0.35% among 290,000; in the data active means percent response above about 24%, passing the limit was not always enough
UBC13 inh: inhibitors of human UBC13 polyubiquitin chain formation | AID 485273 | hit rate 0.47% among 330,000 | inhibition, % at 20 µM | TR-FRET; in the data active means inhibition above about 45%, passing the limit was not always enough
MEKK3 PB1 HTS: raises or lowers MEK5 binding to the human MEKK3 PB1 domain | Q99759 | bead-based flow cytometry, Alexa488-MEK5 binding to MEKK3; actives lie on both sides; 0 = blocked by unlabeled MEK5, 100 = vehicle | binding response (% of control), % at 10 µM | hit rate 1.4% among 290,000;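 active means binding response more than 3 SD above or below the average of its plate-row segment, actives on both sides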;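 further: Alexa488 bead fluorescence after subtracting the streptavidin-only scavenger bead signal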
ATG4B inh: blocks human ATG4B protease cleavage of LC3 substrate. inhibition, % at 8.33 µM. ATG4B cleavage of LC3-PLA2, NBD-HPC fluorescence, 1 h. hit rate 0.51% among 340,000; in the data active means inhibition above about 40%
Target sequence (Q9Y4P1 whole entry, looked up): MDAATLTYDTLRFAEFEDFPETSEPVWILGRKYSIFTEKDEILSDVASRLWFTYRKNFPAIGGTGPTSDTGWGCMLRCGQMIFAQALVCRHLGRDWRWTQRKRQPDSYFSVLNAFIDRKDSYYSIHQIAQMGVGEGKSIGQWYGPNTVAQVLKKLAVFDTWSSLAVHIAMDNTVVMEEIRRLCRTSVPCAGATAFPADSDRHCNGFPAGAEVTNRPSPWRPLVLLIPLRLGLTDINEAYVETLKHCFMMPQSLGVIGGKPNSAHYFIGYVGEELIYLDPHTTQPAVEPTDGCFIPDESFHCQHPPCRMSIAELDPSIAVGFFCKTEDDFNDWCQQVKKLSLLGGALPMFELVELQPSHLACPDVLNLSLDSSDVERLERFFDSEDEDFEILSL
MEKK2 WT-MEK5: raises or lowers MEK5 binding to wildtype human MEKK2 PB1 domain. bead flow cytometry, Alexa488-MEK5 binding to MEKK2 WT; actives lie on both sides. binding response (% of control), % at 10 µM. hit rate 1.1% among 290,000; in the data active means binding response below about 67% or above about 130%
MEKK2wt confirm: raises or lowers MEK5 binding to wildtype human MEKK2, retest. hit rate 2.4% among 5,900. binding response (% of control), % at 10 µM. bead flow cytometry, Alexa488-MEK5 binding to MEKK2 WT; actives lie on both sides. shares compounds with MEKK3 PB1 HTS; in the data active means binding response below about 16% or above about 210%; inactive means in between
MEKK2mut confirm: signal of MEK5 binding to mutant human MEKK2, retest | shares compounds with MEKK3 PB1 HTS | bead flow cytometry, Alexa488-MEK5 binding to MEKK2 mutant | percent response, % at 10 µM | hit rate 2% among 5,900 | AID 1893; in the data active means percent response mostly above about 71%, no sharp cut-off; inactive means mostly below about 38%;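 further: higher means compound restores mutant binding toward wildtype level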
MEKK3 confirm: MEKK3-MEK5 PB1 inhibition, single concentration confirmation; shares compounds with MEKK3 PB1 HTS; bead flow cytometry, Alexa488-MEK5 binding to MEKK3; hits give low values; binding response (% of control), % at 10 µM; hit rate 1.8% among 5,900; AID 1894;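 active means binding response below 72% of control, or above a set upper limit, though filed actives all read lower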
Hits are given with their value; [ ] = dose if it differs, or a comment. Most compounds without a hit are left out; they make up all but 3.1% or so of the library.

How did CCCn1nc(C(=O)NNC(=O)c2cccc(S(=O)(=O)NC(C)C)c2)c2ccccc2c1=O do in these assays?
PREPL inhibitor: inactive; MEKK2mut PB1 HTS: inactive; UBC13 inh: inactive; MEKK3 PB1 HTS: inactive; ATG4B inh: inactive; MEKK2 WT-MEK5: inactive

What do the screens show for `CN(CCOc1ccccc1)CCOc1ccccc1`?
PREPL inhibitor: inactive; MEKK2mut PB1 HTS: inactive; UBC13 inh: inactive; MEKK3 PB1 HTS: inactive; ATG4B inh: inactive; MEKK2 WT-MEK5: inactive

How did CC(=O)NCCNc1ccc([N+](=O)[O-])cn1 do in these assays?
PREPL inhibitor: inactive; MEKK2mut PB1 HTS: inactive; UBC13 inh: inactive; MEKK3 PB1 HTS: inactive; ATG4B inh: inactive; MEKK2 WT-MEK5: inactive

What do the screens show for `Cc1cc(C2=NNC(=NCCc3ccccc3)SC2)c(C)n1-c1c(C)n(C)n(-c2ccccc2)c1=O`?
PREPL inhibitor: inactive; MEKK2mut PB1 HTS: inactive; UBC13 inh: inactive; MEKK3 PB1 HTS: 50[inhibitor]; ATG4B inh: inactive; MEKK2 WT-MEK5: inactive; MEKK2wt confirm: inactive; MEKK2mut confirm: inactive; MEKK3 confirm: inactive

Results for CCOn1c(=O)c(-c2cccs2)[n+]([O-])c2ccccc21 ?
PREPL inhibitor: inactive; MEKK2mut PB1 HTS: inactive; UBC13 inh: inactive; MEKK3 PB1 HTS: inactive; ATG4B inh: inactive; MEKK2 WT-MEK5: inactive

Results for Cc1[nH]c2ccc(F)cc2c1CCNC(=O)C1CCCCC1C(=O)OCC(F)(F)F (stereo unspecified) ?
PREPL inhibitor: inactive; MEKK2mut PB1 HTS: inactive; UBC13 inh: inactive; MEKK3 PB1 HTS: 153; ATG4B inh: inactive; MEKK2 WT-MEK5: inactive; MEKK2wt confirm: inactive; MEKK2mut confirm: inactive; MEKK3 confirm: inactive

What do the screens show for `CCCSc1nnc(NC(=O)c2sc3nc(-c4cccs4)ccc3c2N)s1`?
PREPL inhibitor: inactive; MEKK2mut PB1 HTS: inactive; UBC13 inh: inactive; MEKK3 PB1 HTS: inactive; ATG4B inh: inactive; MEKK2 WT-MEK5: inactive

What do the screens show for `Cc1nnc(N)s1`?
PREPL inhibitor: inactive; MEKK2mut PB1 HTS: inactive; UBC13 inh: inactive; MEKK3 PB1 HTS: 73[inhibitor]; ATG4B inh: inactive; MEKK2 WT-MEK5: inactive; MEKK2wt confirm: inactive; MEKK2mut confirm: inactive; MEKK3 confirm: inactive

Results for O=C(CSc1nncc2ccccc12)Nc1cccc(O)c1 ?
PREPL inhibitor: inactive; MEKK2mut PB1 HTS: inactive; UBC13 inh: inactive; MEKK3 PB1 HTS: inactive; ATG4B inh: inactive; MEKK2 WT-MEK5: inactive

What do the screens show for `Cc1cc(C)c(NC(=O)C2CCCN2CCOC(=O)c2ccccc2)c(C)c1` (stereo unspecified)?
PREPL inhibitor: inactive; MEKK2mut PB1 HTS: inactive; UBC13 inh: inactive; MEKK3 PB1 HTS: 142; ATG4B inh: inactive; MEKK2 WT-MEK5: inactive; MEKK2wt confirm: inactive; MEKK2mut confirm: inactive; MEKK3 confirm: inactive

How did Nc1cc(Cl)cc2c1-c1ccc(Cl)cc1C2 do in these assays?
ATG4B inh: inactive

How did CCOC(=O)N1CCC(NCCNC(=O)c2cccc(F)c2)CC1 do in these assays?
PREPL inhibitor: inactive; UBC13 inh: inactive; ATG4B inh: inactive

How did COC(=O)CN1C(=O)COc2ccc(S(=O)(=O)NCc3ccccc3)cc21 do in these assays?
PREPL inhibitor: inactive; MEKK2mut PB1 HTS: inactive; UBC13 inh: inactive; MEKK3 PB1 HTS: inactive; ATG4B inh: inactive; MEKK2 WT-MEK5: inactive

What do the screens show for `CCC(=O)NCCNc1ccc([N+](=O)[O-])cn1`?
PREPL inhibitor: inactive; MEKK2mut PB1 HTS: inactive; UBC13 inh: inactive; MEKK3 PB1 HTS: 74[inhibitor]; MEKK2 WT-MEK5: inactive; MEKK2wt confirm: inactive; MEKK2mut confirm: inactive; MEKK3 confirm: inactive

Compound activity deposited in PubChem BioAssay by several laboratories.
